TDP1 cell noCPT = qHTS for Inhibitors of human tyrosyl-DNA phosphodiesterase 1 (TDP1): qHTS in cells in absence of CPT; AID 686978, 2013; hit rate 15% among 420,000; Potency, µM (doses to about 46.2 µM), for inactives: top-dose activity change, negative = growth inhibition, actives largely listed as inhibitors; DT40 Tdp1-/- hTDP1 cells, no CPT, ATP luminescence, 48 h; further: on the % scale 0 is the no-effect control and ±100 the full control effect; nearly all actives have a fitted effect of over 55% in size
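Readout: luminescence from CellTiter-Glo after 30 min in the dark at RT. Cells: DT40 Tdp1-/- with stable hTDP1, 400/well. Exposure: compounds alone, ≥48 hr, 37 °C.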
HT1080 IDH1KD tx = HT-1080 IDH1 knockdown cell toxicity (counter line) | Potency, µM (top dose mostly 46.1 µM), for inactives: top-dose activity, negative = toxicity, most hits filed as cytotoxic | hit rate 2% among 360,000 | HT-1080 IDH1 knockdown viability, ATP luminescence, 48 h;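 further: 0% = DMSO wells and -100% = cell-free medium wells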
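Luminescent ATP read-out (CellTiter-Glo, 10 min at room temperature) after 48 h compound exposure at 37 °C gave viability of IDH1-knockdown HT-1080 cells. Activity was normalised to DMSO and cell-free wells, then fitted as concentration-response curves.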
HT1080-NT tox = kills 2HG-producing HT-1080-NT fibrosarcoma cells. HT-1080-NT fibrosarcoma viability, CellTiter-Glo ATP luminescence, 48 h. Potency, µM (doses to about 46.1 µM), without a hit: at the top dose activity, negative = less viability, usual class: cytotoxic. hit rate 1.6% among 360,000. AID 686970;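 further: NT is the 2HG producing partner of a matched IDH1 knockdown line; 0% = DMSO-treated cells and -100% = media-only wells without cells; nearly all actives have a fitted effect of over 55% in size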
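Viability by CellTiter-Glo luminescence after 48 h compound exposure at 37C of HT-1080-NT cells (750/well, RPMI, 5% FBS). % activity scaled between DMSO wells and medium-only wells, then curve-fitted and categorized by curve class.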
TDP1 cell CPT = DT40-hTDP1 cell growth loss with CPT. chicken DT40 Tdp1-/-;hTDP1 cells + 20 nM CPT, ATP luminescence, 48 h. Potency, µM (doses to about 46.2 µM), inactives show at the highest dose activity change, negative = growth inhibition, hits mostly inhibitors. hit rate 12% among 420,000. AID 686979; further: on the % scale 0 is the no-effect control and ±100 the full control effect; nearly all actives have a fitted effect of over 55% in size
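Chicken DT40 Tdp1-/- cells complemented with human TDP1, 400 cells/well, exposed to compounds plus 20 nM camptothecin for at least 48 h at 37 C; viability read as ATP content by CellTiter-Glo luminescence.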
TGFb SMAD3 inh = blocks TGF-b signaling | HepG2 CAGA-GFP TGF-b/SMAD3 reporter, GFP fluorescence, 18 h; TGF-beta stimulated, 500 pg/mL final | Potency, µM (highest dose often 46.1 µM), for inactives: at the top dose activity, negative = inhibition, actives largely listed as inhibitors | hit rate 1.2% among 410,000; further: on the % scale 0 is the no-effect control and ±100 the full control effect; nearly all actives have a fitted effect of over 65% in size
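Inhibition was scored as loss of TGF-beta-induced (500 pg/mL final, 18 hours, 37 degrees C) GFP in HEPG2 cells carrying a CAGA-GFP reporter, in DMEM with 1% FBS. Well GFP was summed per cell; Activity was normalised to unstimulated and stimulated DMSO wells, then concentration-response fitting.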
HepG2 viability = HepG2 cytotoxicity, counter-screen for TGF-b inhibitors; AID 588856; Potency, µM (doses to about 46.1 µM), for inactives: at the highest dose activity change, negative = cytotoxicity, most hits filed as cytotoxic; hit rate 0.76% among 410,000; HepG2 CAGA-GFP viability, ATP luminescence, 18 h
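CellTiter-Glo luminescence gave cytotoxicity after 18 hours at 37 degrees C. The cells were HepG2 CAGA-GFP in 1% FBS DMEM, stimulated with 500 pg/mL TGF-beta after compound addition. %Activity was normalised to no-cell wells (complete cell-killing) and DMSO (no toxicity), and curves were fitted and classified.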
Active calls of the source: *. Shown are actives, neighbours in structure and some others; about 17% of the full set was active somewhere. The call rests on the fitted dose curve; in most records, active means well fitted curve in the direction sought with a large enough effect; inconclusive means small, poorly fitted or top-dose-only effect, or another doubt; inactive means no such curve, though single readings can be large; an effect the other way counts as inactive or inconclusive. Potency means the concentration at half of the fitted maximal effect.

How did NNc1nc(Nc2ccccc2)nc(Nc2ccccc2)n1 do in these assays?
TDP1 cell noCPT: inconclusive; HT1080 IDH1KD tx: inconclusive; HT1080-NT tox: -28.5%; TDP1 cell CPT: 16.4µM*; TGFb SMAD3 inh: -1.0%; HepG2 viability: -9.3%

Results for N[C@H](C(=O)O)C1C(C(=O)O)C1C(=O)O (some centres not stated) ?
TDP1 cell noCPT: 0.6%; TDP1 cell CPT: 1.7%

How did O=C(Nc1ccccc1NC(=O)c1ccccc1Cl)c1ccccc1Cl do in these assays?
TDP1 cell noCPT: -26.7%; HT1080 IDH1KD tx: 0.6%; HT1080-NT tox: -4.6%; TDP1 cell CPT: -10.8%; TGFb SMAD3 inh: -1.6%; HepG2 viability: -15.6%

How did COc1ccc(CC(N)c2csc(NC(=O)Nc3ccc(F)cc3)n2)cc1 (configuration not stated) do in these assays?
TDP1 cell noCPT: 13µM*; HT1080 IDH1KD tx: inconclusive; HT1080-NT tox: inconclusive; TDP1 cell CPT: 23.1µM*; TGFb SMAD3 inh: 11.2µM*; HepG2 viability: 17.8µM*

How did CC(C)C(=O)NCC(c1ccc2c(c1)OCO2)N1CCN(c2ccccc2F)CC1 (configuration not stated) do in these assays?
TDP1 cell noCPT: -6.7%; TDP1 cell CPT: -2.8%; TGFb SMAD3 inh: -0.5%; HepG2 viability: -24.7%

How did COc1ccc(-n2cnc3ccccc3c2=O)c([N+](=O)[O-])c1 do in these assays?
TDP1 cell noCPT: 14.9%; HT1080 IDH1KD tx: 5.4%; HT1080-NT tox: 3.4%; TDP1 cell CPT: -3.8%; TGFb SMAD3 inh: -1.1%; HepG2 viability: 4.6%

How did COc1cccc(-c2nc(NCc3cccs3)c3ccccc3n2)c1 do in these assays?
TDP1 cell noCPT: -13.5%; TDP1 cell CPT: inconclusive

How did CC(Oc1ccc2c(-c3ccccc3)cc(=O)oc2c1)C(=O)NCCCn1ccnc1 (configuration not stated) do in these assays?
TDP1 cell noCPT: 14.6µM*; HT1080 IDH1KD tx: -8.3%; HT1080-NT tox: -2.4%; TDP1 cell CPT: 23.1µM*; TGFb SMAD3 inh: 21.3%; HepG2 viability: -5.9%

What do the screens show for `Cc1ccc(NC(=O)CN(C)C(=O)C2CSC3(C)CCC(=O)N23)cc1` (configuration not stated)?
TDP1 cell noCPT: -10.7%; HT1080 IDH1KD tx: -5.6%; HT1080-NT tox: -2.6%; TDP1 cell CPT: 1.6%; TGFb SMAD3 inh: -2.2%; HepG2 viability: 1.0%

How did COCc1cc(C)nc2sc(C(=O)Nc3ccccc3O)c(N)c12 do in these assays?
TDP1 cell noCPT: inconclusive; TDP1 cell CPT: inconclusive; HepG2 viability: -17.8%

What do the screens show for `Cc1noc(C)c1C(=O)N1CCC2(CCN(Cc3ccccc3)CC2)CC1`?
TDP1 cell noCPT: 14.4%; TDP1 cell CPT: 7.9%

What do the screens show for `C[C@@H]1CN(S(=O)C(C)(C)C)[C@H](CCO)/C1=C\CCO` (some centres not stated)?
TDP1 cell noCPT: -0.3%; HT1080 IDH1KD tx: 5.5%; HT1080-NT tox: 13.7%; TDP1 cell CPT: 0.6%; TGFb SMAD3 inh: 6.2%; HepG2 viability: 0.3%

Results for O=[N+]([O-])c1ccc(NC(=S)NCC(c2cccnc2)N2CCOCC2)cc1 (configuration not stated) ?
TDP1 cell noCPT: inconclusive; HT1080 IDH1KD tx: 4.2%; HT1080-NT tox: -1.9%; TDP1 cell CPT: inconclusive; TGFb SMAD3 inh: 7.3%; HepG2 viability: -0.4%

What do the screens show for `C[C@H](NC(=O)c1nc[nH]c1C(=O)NCC(=O)OCc1ccccc1)C(=O)OC(C)(C)C`?
TDP1 cell noCPT: -28.3%; HT1080 IDH1KD tx: 1.2%; HT1080-NT tox: 5.3%; TDP1 cell CPT: -17.5%; TGFb SMAD3 inh: -42.8%; HepG2 viability: -0.2%

What do the screens show for `O=C(NCCN1CCOCC1)c1ccc(/C=C2\Sc3ccccc3N(Cc3ccccc3F)C2=O)cc1`?
TDP1 cell noCPT: inconclusive; HT1080 IDH1KD tx: -28.8%; HT1080-NT tox: -11.0%; TDP1 cell CPT: inconclusive; TGFb SMAD3 inh: inconclusive; HepG2 viability: -49.1%

How did CCC1CCCCN1Cc1nc2c(c(=O)n(C)c(=O)n2C)n1Cc1c(F)cccc1Cl (configuration not stated) do in these assays?
TDP1 cell noCPT: inconclusive; TDP1 cell CPT: inconclusive; TGFb SMAD3 inh: 3.7%; HepG2 viability: -4.8%

How did Cc1ccc(O)c(NC(=O)c2cc([N+](=O)[O-])ccc2Cl)c1 do in these assays?
TDP1 cell noCPT: 20.6µM*; HT1080 IDH1KD tx: inconclusive; HT1080-NT tox: -16.0%; TDP1 cell CPT: inconclusive; TGFb SMAD3 inh: 5.1%; HepG2 viability: -12.0%

Results for CCOC(=O)c1c(C)n(-c2ccc(OC)cc2)c2c(C/C(C)=N/O)c(Br)c(OC)c(O)c12 ?
TDP1 cell noCPT: -27.8%; HT1080 IDH1KD tx: -0.7%; HT1080-NT tox: 0.8%; TDP1 cell CPT: 0.2%; TGFb SMAD3 inh: 34.1%; HepG2 viability: 0.9%

What do the screens show for `O=[N+]([O-])c1cc(Cl)cc(/C=N/Nc2nc3ccccc3s2)c1O`?
TDP1 cell noCPT: 0.92µM*; HT1080 IDH1KD tx: 18.4µM*; HT1080-NT tox: 20.6µM*; TDP1 cell CPT: 0.326µM*; TGFb SMAD3 inh: 7.9%; HepG2 viability: -11.7%

Results for O=c1c(O)cc(C2Oc3cc(O)cc(O)c3CC2O)cc2c(C3Oc4cc(O)cc(O)c4CC3O)cc(O)c(O)c12 (configuration not stated) ?
TDP1 cell noCPT: 3.26µM*; TDP1 cell CPT: 4.61µM*

How did N#CN=c1snc(-c2ccccc2Cl)n1-c1ccccc1Cl do in these assays?
TDP1 cell noCPT: inconclusive; TDP1 cell CPT: inconclusive; TGFb SMAD3 inh: inconclusive; HepG2 viability: 2.2%

Results for COc1ccc(CCNc2nc(SCc3cccc(F)c3)nc3ccccc23)cc1OC ?
TDP1 cell noCPT: inconclusive; TDP1 cell CPT: 16.4µM*; TGFb SMAD3 inh: 0.0%; HepG2 viability: -15.9%
